Results from PubChem BioAssay (Tox21).
Results filed as inconclusive are left out. Activity calls are given as the source filed them. Calls come from the whole dose curve; as a rule, active = well fitted curve in the direction sought with a large enough effect in the repeat runs; inconclusive = weak or mixed curves; inactive = no such curve, though single readings can be large; an effect the other way counts as inactive or inconclusive.

Tests used:
[1] = A CellTox Green Cytotoxicity Assay to monitor cytotoxicity in HepG2 cells - 24 hour (AID 1224878); note: nearly all actives have a fitted effect of over 45% in size
Procedure, shortened: (§1)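 HepG2 cells were seeded together with the CellTox Green dye at 600 cells/well, left 5 h at 37 C/5% CO2, then given compounds in DMSO. Fluorescence from dye bound to dead-cell DNA was read repeatedly over 40 h of treatment at 37 C.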

[2] = A CellTox Green Cytotoxicity Assay to monitor cytotoxicity in HepG2 cells - 40 hour (AID 1224879); note: nearly all actives have a fitted effect of over 40% in size
Procedure, shortened: as §1

[3] = qHTS RealTime-Glo MT Cell Viability Assay in HEK293 cells - 0 hour (AID 1224880); note: top concentration of the series differs between compounds; nearly all actives have a fitted effect of over 45% in size
Procedure, shortened: (§2)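 HEK293 cells mixed with RealTime-Glo reagents (NanoLuc plus cell-permeant prosubstrate) at 600 cells/well, preincubated 5 h at 37 C/5% CO2, then given 23 nL compound in DMSO. Nonlytic luminescence from viable cells was read at 0, 8, 16, 24, 32 and 40 h.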

[4] = A CellTox Green Cytotoxicity Assay to monitor cytotoxicity in HEK293 cells - 32 hour (AID 1224881); note: nearly all actives have a fitted effect of over 40% in size
Procedure, shortened: (§3)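 HEK293 cells premixed with CellTox Green dye were seeded at 600 cells/well and left 5 h at 37 C/5% CO2 before pin transfer of 23 nL compound in DMSO. Fluorescence from dye bound to dead-cell DNA was read during 40 h treatment.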

[5] = A CellTox Green Cytotoxicity Assay to monitor cytotoxicity in HepG2 cells - 0 hour (AID 1224882); note: nearly all actives have a fitted effect of over 35% in size
Procedure, shortened: as §1

[6] = A CellTox Green Cytotoxicity Assay to monitor cytotoxicity in HepG2 cells - 32 hour (AID 1224883); note: nearly all actives have a fitted effect of over 50% in size
Procedure, shortened: as §1

[7] = A CellTox Green Cytotoxicity Assay to monitor cytotoxicity in HEK293 cells - 8 hour (AID 1224884); note: nearly all actives have a fitted effect of over 35% in size
Procedure, shortened: as §3

[8] = qHTS RealTime-Glo MT Cell Viability Assay in HepG2 cells - 16 hour (AID 1224885); note: nearly all actives have a fitted effect of over 50% in size
Procedure, shortened: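 Compound treatment began 5 h after plating HepG2 cells (600/well) with NanoLuc luciferase and prosubstrate. Plates stayed at 37 C for 40 h; luminescence was captured at six time points, 0 h through 40 h.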

[9] = qHTS RealTime-Glo MT Cell Viability Assay in HEK293 cells - 24 hour (AID 1224886); note: top concentration of the series differs between compounds; nearly all actives have a fitted effect of over 50% in size
Procedure, shortened: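 Quantitative high-throughput screen of the Tox21 10K library in HEK293: cells and RealTime-Glo reagents plated together, compound added at 5 h, luminescence monitored through 40 h at 37 C.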

[10] = qHTS RealTime-Glo MT Cell Viability Assay in HEK293 cells - 8 hour (AID 1224887); note: top concentration of the series differs between compounds; nearly all actives have a fitted effect of over 50% in size
Procedure, shortened: as §2
% is set by controls: 0 for no effect and ±100 for the full control effect.

Cc1ccc(C(=O)O)cc1[N+](=O)[O-]
inactive: Potency [1] | Potency [2] | Potency [3] | Potency [4] | Potency [5] | Potency [6] | Potency [7] | outcome [8] | Potency [9] | Potency [10]

CO[Si](CCCn1c(=O)n(CCC[Si](OC)(OC)OC)c(=O)n(CCC[Si](OC)(OC)OC)c1=O)(OC)OC
inactive: Potency [1] | Potency [2] | Potency [3] | Potency [4] | Potency [5] | Potency [6] | Potency [7] | outcome [8] | Potency [9] | Potency [10]

C[C@@H](O)C(=O)O
inactive: Potency [1] | Potency [2] | Potency [3] | Potency [4] | Potency [5] | Potency [6] | Potency [7] | outcome [8] | Potency [9] | Potency [10]

c1ccc(-c2nn[nH]n2)cc1
inactive: Potency [1] | Potency [2] | Potency [3] | Potency [4] | Potency [5] | Potency [6] | Potency [7] | outcome [8] | Potency [9] | Potency [10]

OCCN1CCOCC1
inactive: Potency [1] | Potency [2] | Potency [3] | Potency [4] | Potency [5] | Potency [6] | Potency [7] | outcome [8] | Potency [9] | Potency [10]

CC/C(C)=N\O[Si](C)(O/N=C(\C)CC)O/N=C(\C)CC
inactive: Potency [1] | Potency [2] | Potency [3] | Potency [4] | Potency [5] | Potency [6] | Potency [7] | outcome [8] | Potency [9] | Potency [10]

O=C(O)c1cc2ccccc2nc1C(=O)O
inactive: Potency [1] | Potency [2] | Potency [3] | Potency [4] | Potency [5] | Potency [6] | Potency [7] | outcome [8] | Potency [9] | Potency [10]

Cc1ccc(C(C)NC(=O)[C@@H](NC(=O)OC(C)C)C(C)C)cc1 (stereo not given in full)
inactive: Potency [1] | Potency [2] | Potency [3] | Potency [4] | Potency [5] | Potency [6] | Potency [7] | outcome [8] | Potency [9] | Potency [10]

Cc1ccc(N)cc1S(=O)(=O)O
inactive: Potency [1] | Potency [2] | Potency [3] | Potency [4] | Potency [5] | Potency [6] | Potency [7] | outcome [8] | Potency [9] | Potency [10]

CCCCOC(=O)C(C)O (stereo not given)
inactive: Potency [1] | Potency [2] | Potency [3] | Potency [4] | Potency [5] | Potency [6] | Potency [7] | outcome [8] | Potency [9] | Potency [10]

Cc1ncc([N+](=O)[O-])n1CC(C)O (stereo not given)
inactive: Potency [1] | Potency [2] | Potency [3] | Potency [4] | Potency [5] | Potency [6] | Potency [7] | outcome [8] | Potency [9] | Potency [10]

[O-][n+]1cccc(/C(Cl)=N/OC[C@@H](O)CN2CCCCC2)c1
inactive: Potency [1] | Potency [2] | Potency [3] | Potency [4] | Potency [5] | Potency [6] | Potency [7] | outcome [8] | Potency [9] | Potency [10]

CCOC(=O)CC1(C)OCC(C)O1 (stereo not given)
inactive: Potency [1] | Potency [2] | Potency [3] | Potency [4] | Potency [5] | Potency [6] | Potency [7] | outcome [8] | Potency [9] | Potency [10]

N#CCC(=O)NN
inactive: Potency [1] | Potency [2] | Potency [3] | Potency [4] | Potency [5] | Potency [6] | Potency [7] | outcome [8] | Potency [9] | Potency [10]

CC1c2ccccc2CN1NC(=O)c1ccc(Cl)c(S(N)(=O)=O)c1 (stereo not given)
inactive: Potency [1] | Potency [2] | Potency [3] | Potency [4] | Potency [5] | Potency [6] | Potency [7] | outcome [8] | Potency [9] | Potency [10]

OC[C@@H](O)C(O)[C@@H](O)CO (stereo not given in full)
inactive: Potency [1] | Potency [2] | Potency [3] | Potency [4] | Potency [5] | Potency [6] | Potency [7] | outcome [8] | Potency [9] | Potency [10]

Cc1ccccc1C(N)=O
inactive: Potency [1] | Potency [2] | Potency [3] | Potency [4] | Potency [5] | Potency [6] | Potency [7] | outcome [8] | Potency [9] | Potency [10]

Cc1c(NC(=O)c2cccnc2)c(=O)n(-c2ccccc2)n1C
inactive: Potency [1] | Potency [2] | Potency [3] | Potency [4] | Potency [5] | Potency [6] | Potency [7] | outcome [8] | Potency [9] | Potency [10]

O=S(=O)(O)c1ccc2c(N=Nc3ccc(S(=O)(=O)O)c4ccccc34)c(O)c(S(=O)(=O)O)cc2c1
inactive: cytotoxicity [1] -12.7% [at 6.97 µM] | cytotoxicity increase [2] -16.2% [at 6.97 µM] | activity change, negative = cytotoxicity [3] 7.55% [at 6.97 µM] | cytotoxicity increase [4] 8.52% [at 6.97 µM] | cytotoxicity [5] -11.5% [at 6.97 µM] | cytotoxicity increase [6] -12.7% [at 6.97 µM] | cytotoxicity increase [7] 7.19% [at 6.97 µM] | activity change, negative = cytotoxic [8] 0.447% [at 6.97 µM] | activity change, negative = cytotoxicity [9] 5.55% [at 6.97 µM] | activity change, negative = cytotoxicity [10] 2.74% [at 6.97 µM]

CCCCOCC(C)O (stereo not given)
inactive: Potency [1] | Potency [2] | Potency [3] | Potency [4] | Potency [5] | Potency [6] | Potency [7] | outcome [8] | Potency [9] | Potency [10]

CC(C)COC(=O)c1ccccc1
inactive: Potency [1] | Potency [2] | Potency [3] | Potency [4] | Potency [5] | Potency [6] | Potency [7] | outcome [8] | Potency [9] | Potency [10]
